Bioassay records from PubChem BioAssay.
HT1080 IDH1KD tx = qHTS for induction of synthetic lethality in tumor cells producing 2HG: qHTS for the HT-1080-IDH1KD cell line; Potency, µM (highest dose often 46.1 µM), inactives show at the top dose activity, negative = toxicity, actives largely listed as cytotoxic; actives 2% (n = 360,000); HT-1080 IDH1 knockdown viability, ATP luminescence, 48 h; AID 686971, 2013;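 further: potency means the concentration at half of the fitted maximal effect; 0% = DMSO wells and -100% = cell-free medium wells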
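CellTiter-Glo luminescence after 48 h compound exposure at 37 degrees C of IDH1-knockdown HT-1080 cells in 5% FBS RPMI. %Activity scaled between DMSO wells and cell-free media wells, with curves fitted and assigned curve classes.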
ELG1 repair inh = qHTS screen for small molecules that inhibit ELG1-dependent DNA repair in human embryonic kidney (HEK293T) cells expressing luciferase-tagged ELG1. AID 504467, 2011. actives 2.3% (n = 330,000). HEK293T ELG1-luciferase reporter, luminescence, 16 h; DNA damage induced by 5-fluorouridine. Potency, µM (highest dose often 46.1 µM), without a hit: at the highest dose activity change, negative = inhibition, most hits filed as inhibitors; further: potency means the concentration at half of the fitted maximal effect; nearly all actives have a fitted effect of over 55% in size
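Luminescence from the luciferase reporter, measured 30 min after ONE-Glo reagent at room temperature, was the read-out. Beforehand, 2,000 cells per well were exposed for 16 hr at 37 °C to 5-fluorouridine together with compound or vehicle.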
DT40 TDP1 CPT = qHTS for Inhibitors of human tyrosyl-DNA phosphodiesterase 1 (TDP1): qHTS in cells in presence of CPT; chicken DT40 Tdp1-/-;hTDP1 cells + 20 nM CPT, ATP luminescence, 48 h; Potency, µM (series often up to 46.2 µM), without a hit: at the top dose activity change, negative = growth inhibition, usual class: inhibitors; actives 12% (n = 420,000); further: potency means the concentration at half of the fitted maximal effect; nearly all actives have a fitted effect of over 55% in size
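Chicken DT40 Tdp1-/- cells stably complemented with human TDP1 were seeded at 400 cells/well in medium containing 20 nM camptothecin, exposed to pin-transferred compounds, and grown at 37 °C for at least 48 hr. Viability was read as ATP luminescence.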
IL-1B inflam inh = qHTS for Inhibitors of Inflammasome Signaling: IL-1-beta AlphaLISA Primary Screen; AID 743279, 2014; actives 4.7% (n = 360,000); THP-1 LPS/ATP IL-1B secretion, AlphaLISA, 16 h; stronger effect = lower value; activity change, % at 57.5 µM; in the data active means activity change below about -50%; inconclusive means mostly about -30% to -49%
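THP-1 cells pretreated 1 hr with compounds (up to 57.5 uM final), then stimulated with LPS (250 ng/mL final) plus ATP (1.25 mM final); secreted IL-1B measured by AlphaLISA after 16 hr, decreased signal indicating inhibition.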
HT1080-NT tox = qHTS for induction of synthetic lethality in tumor cells producing 2HG: qHTS for the HT-1080-NT fibrosarcoma cell line; HT-1080-NT fibrosarcoma viability, CellTiter-Glo ATP luminescence, 48 h; AID 686970, 2013; Potency, µM (titrated, usually from 46.1 µM), without a hit: at the highest dose activity, negative = less viability, actives largely listed as cytotoxic; actives 1.6% (n = 360,000);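 further: NT is the 2HG producing partner of a matched IDH1 knockdown line; potency means the concentration at half of the fitted maximal effect; 0% = DMSO-treated cells and -100% = media-only wells without cells; nearly all actives have a fitted effect of over 55% in size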
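Fibrosarcoma NT cells, 750 per well in 5% FBS RPMI, were exposed to compound for 48 hours. Viability: CellTiter-Glo luminescence.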
DT40 TDP1 no CPT = qHTS for Inhibitors of human tyrosyl-DNA phosphodiesterase 1 (TDP1): qHTS in cells in absence of CPT; DT40 Tdp1-/- hTDP1 cells, no CPT, ATP luminescence, 48 h; actives 15% (n = 420,000); AID 686978, 2013; Potency, µM (titrated, usually from 46.2 µM), without a hit: at the highest dose activity change, negative = growth inhibition, actives largely listed as inhibitors; further: potency means the concentration at half of the fitted maximal effect; nearly all actives have a fitted effect of over 55% in size
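No-CPT arm: Tdp1-/-;hTDP1 DT40 cells (400/well) plus compounds, incubated ≥48 hr at 37 °C. Readout CellTiter-Glo luminescence.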
An asterisk follows results filed as active; u = inconclusive; x = not tested or not shown; [ ] = another dose, or the depositor's remark. The list is not random: actives were taken first. Their share in the collection is about 19%. Unless noted, the call rests on the fitted dose curve; in most records, active means well fitted curve in the direction sought with a large enough effect; inconclusive means small, poorly fitted or top-dose-only effect, or another doubt; inactive means no such curve, though single readings can be large; an effect the other way counts as inactive or inconclusive. Unless noted, on the % scale 0 is the no-effect control and ±100 the full control effect.

SMILES	HT1080 IDH1KD tx	ELG1 repair inh	DT40 TDP1 CPT	IL-1B inflam inh	HT1080-NT tox	DT40 TDP1 no CPT
COc1ccccc1-n1cc(C(=O)NCCN2Cc3ccccc3OC(c3ccsc3)C2)cn1 (centres undefined)	x	x	6%[9.04 µM]	x	x	-27%
COc1cc2oc(=O)cc(-c3cccc(-c4cccc(C)c4)c3)c2c(OC)c1OC	u	21µM*	u	28	u	23µM*
S=C(Nc1ccc(Cl)cc1)NC1CCCCC1	u	35%	u	-10	-29%	u
Clc1cccc(C[n+]2cc(-c3ccccc3)n3c2CCC3)c1	u	-8%	2.9µM*	-4	0%	2.6µM*
CCN(CC)S(=O)(=O)c1ccc2c(c1)N(CC(=O)Nc1c(C)cc(C)cc1C)C(=O)C1CCCN21 (centres undefined)	x	x	-7%	x	x	-5%
Cc1cccc(CN2CCN(C3CN(Cc4cn(Cc5ccccc5C(F)(F)F)nn4)S(=O)(=O)C3)CC2)c1 (centres undefined)	-15%	x	u	-25	-1%	u
CC(C)NCC(O)c1ccc(O)c(O)c1 (centres undefined)	10%	19%	u	-25	u	-24%
COc1ccccc1C(=O)NC(=O)Nc1ccc(-n2nc(C(F)(F)F)cc2C(F)(F)F)cc1	x	x	u	x	x	15µM*
COc1cccc(CNC(=O)c2c(OC)cc(=O)n3c2CCN(C(=O)c2ccc(C)s2)CC3)c1	x	x	10%	x	x	-2%
Cc1oc(S(=O)(=O)N2CCOCC2)cc1C(=O)Nc1ccc(F)cc1	1%	23µM*	-1%	7	4%	-26%
COc1ccccc1NC(=O)c1cc(=O)c2ccc(C)c(C)c2o1	x	x	-6%	x	x	-18%
COc1ccc(/C=C/C(=O)c2ccncc2)c2ccccc12	u	4%	23µM*	-29	u	16µM*
CCCSc1nnc(Cn2c(=O)sc3ccccc32)n1-c1ccccc1	12%	u	u	15	9%	18µM*
O=C(CCc1ccccn1)N1CCCC(N2CCN(c3cccc(C(F)(F)F)c3)CC2)C1 (centres undefined)	1%	1%	u	-16	-2%	-29%
C=C1NN(C)C(=O)N1c1ccc(OC)cc1	x	x	16%	x	x	0%
COc1ccccc1NC(=O)C(=O)NCC1CCCN1S(=O)(=O)c1cccs1 (centres undefined)	9%	-18%	u	-16	12%	u
COc1cc2c(cc1OC)CN(CC(=O)Nc1ccc(Cl)cc1Cl)CC2	-9%	u	21µM*	12	-12%	21µM*
COc1ccc(C(=O)C(=O)N2CCN(C(=O)OCc3ccccc3)CC2)cc1	7%	x	u	-5	4%	u
Cc1ccc(N(Cc2cc3cc(C)ccc3[nH]c2=O)C(=O)c2cccs2)cc1	2%	-5%	u	11	14%	23µM*
CSc1ccc(Cl)c(C(=O)NCc2ccco2)c1	7%	11%	16µM*	-15	10%	u
O=C(CCCCN1CCCCC1)c1ccc2c(c1)Cc1ccccc1-2	0%	11%	u	-5	-30%	21µM*
COc1ccc2c(c1OC)C(=O)N1C2SC[C@H]1C(=O)NC1CCCC1 (some centres undefined)	1%	-8%	u	39	-7%	-2%
Cc1cccc(NC(=S)NNc2cccc(Cl)c2)c1	u	0%	16µM*	-9	23µM*	18µM*
CCOc1ccc(OCC)c(-c2c(=O)n(OCc3ccc(C(C)(C)C)cc3)c3ccccc3[n+]2[O-])c1	-6%	u	21µM*	-29	20%	18µM*
CCOc1ccc(S(=O)(=O)N2CCN(Cc3nc4ccc(C)cc4o3)CC2)cc1	x	x	18µM*	x	x	u
SMILES	HT1080 IDH1KD tx	ELG1 repair inh	DT40 TDP1 CPT	IL-1B inflam inh	HT1080-NT tox	DT40 TDP1 no CPT
COc1cccc(NS(=O)(=O)NC(=O)c2cn(C)c3ccccc23)c1	-29%	u	-3%	26	u	6%
CC1=CC2C(=O)c3cccc(O)c3C(=O)C2C(O)=C1 (centres undefined)	x	x	23%[9.04 µM]	x	x	7%[9.04 µM]
CCn1c(SC(C)C(=O)NCC2CCCO2)nc2ccccc21 (centres undefined)	-2%	17%	-4%	15	2%	-23%
CCNc1nc(Cl)nc(NCCOc2ccc(C)cc2)n1	-10%	19%	u	5	-2%	-29%
O=C(Cn1nc(-c2nn(CC(=O)c3ccccc3)c3[n+]2CCCCC3)[n+]2c1CCCCC2)c1ccccc1	9%	9%	13%	-9	-4%	-11%
COc1cc(-c2nnc(COC(=O)CSc3cc(C)c4ccccc4n3)o2)cc(OC)c1OC	14%	u	-25%	-1	4%	-15%
